Source: PubChem BioAssay (NCI)
About 83,000 compounds went through this panel and 20% of them were active in at least one assay; those are over-represented in the sample as a whole.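 Activity criterion: percent growth below 10, measured after cells in 96-well plates were exposed to a single compound concentration for 48 hours.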 The source made the active and inactive calls.

Test system: HL-60(TB) leukemia
Test: NCI-60 one-dose screen, 48 h (100 = growth as untreated, 0 = no growth, -100 = all killed)
Settings: 10 µM unless noted

Row | Compound | growth
1 | CCC(C)(O)c1ccc(C)cc1 (centres undefined) | 97.3% (inactive)
2 | CCOC(=O)/C=C/c1cc2cc(-c3csc4ccccc34)ccc2[nH]1 | 32.1% (inactive)
3 | Nn1c(Nc2ccc(S(=O)(=O)Nc3ncccn3)cc2)nnc(/C=C/c2c(O)ccc3ccccc23)c1=O | 86.1% (inactive)
4 | CCOC(=O)C12CCCC1=CC(=O)CC2 (centres undefined) | 100% (inactive)
5 | C=COC(=O)CCOCC(CC)CCCC (centres undefined) | 91.8% (inactive)
6 | O=C1NC(c2ccc(Cl)c(Cl)c2)=C/C1=C\c1ccccc1 | 94.1% (inactive)
7 | O=[N+]([O-])c1ccc2[nH]cc(-c3c4ccccc4cc4[nH]c5ccc([N+](=O)[O-])cc5c34)c2c1 | 11.7% (inactive)
8 | O=C(Cn1ccc2ccccc21)Nc1ccc(-c2nc3ccccc3s2)cc1 | 99.9% (inactive)
9 | CCOC(=O)c1cc(C(=O)c2cc(OC)c(OC)c(OC)c2)n2ncccc12 | -32.5% (active)
10 | O=S(=O)(NCCNc1cc(-c2cn(-c3ccccc3)nc2-c2cccc(O)c2)ccn1)c1ccc(Cl)cc1 | 15.3% (inactive)
11 | Cc1cc(=O)[nH]c2c(C#N)cnn12 | 106% (inactive)
12 | Cc1ccc(NC(=S)NNC(=S)NNc2ccccc2)cc1C | 20.4% (inactive)
13 | CN1CCN(CC#CCn2c3c(c4ccccc42)C[C@]2(C)[C@H]4CC[C@@H]5[C@H]6[C@H]7OC(=O)[C@@]6(CCC7(C)C)CC[C@@]5(C)[C@]4(C)CC[C@H]2C3(C)C)CC1 | 66.3% (inactive)
14 | CC(=O)OC1Oc2ccccc2-c2oc(=O)c(-c3cc(=O)oc4cc(O)ccc34)cc21 (centres undefined) | 47% (inactive)
